Giardia killer – Small Molecules that selectively kill Giardia lamblia: qHTS; activity change, % at 7.66 µM, hits read low; 340,000 tested, 0.15% active; Giardia lamblia trophozoite viability; in the data active means activity change below about -80%; inconclusive means between about -30% and that limit;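 further: parasites exposed to compound for two days anaerobically before the ATP read; on the % scale 0 is the no-effect control and ±100 the full control effect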
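Viability, read as ATP luminescence: trophozoites at 100 cells/well, compound added, 48 hrs anaerobic at 37 deg C, then 15-30 min room-temperature development before reading.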
TRPV1 agonist – HTS Assay for Compounds that Act as Agonists of the Vanilloid Receptor 1 | TRPV1-expressing cells, Fluo-8 calcium influx, agonist mode | AID 540275, 2011 | Transient receptor potential cation channel subfamily V member 1 (Homo sapiens), Q8NER1 | activation, % at 8.33 µM | 320,000 tested, 0.19% active; in the data active means activation above about 80%; inconclusive means between about 30% and that limit; further: 0% is about no effect
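TRPV1-expressing cells were cultured overnight at 35.5C and loaded with Fluo-8 calcium dye for 40 to 90 min at room temperature. After a 10 s baseline, compound was added and calcium influx was read kinetically for 3 min (ex 480/em 520 nm).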
FUS yeast rescue – qHTS for Suppressors of FUS Proteinopathy: Primary screen using FUS-linked yeast assay; Potency, µM (doses to about 76.6 µM), usual class: activators; S. cerevisiae FUS-expressing, growth rescue, OD600, 24 h; 390,000 tested, 0.24% active; AID 1347120, 2019;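 further: potency means the concentration at half of the fitted maximal effect; plate controls were DMSO vehicle for no effect and reference control for full effect; nearly all actives have a fitted effect of over 55% in size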
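Cultures pregrown in 2.5% raffinose medium are shifted to minimal medium containing 2% galactose to express toxic FUS. Compounds are tested at several concentrations. After 24hr at 30C, growth is quantified at 600 nm absorbance.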
ELG1 repair inh – qHTS screen for small molecules that inhibit ELG1-dependent DNA repair in human embryonic kidney (HEK293T) cells expressing luciferase-tagged ELG1. HEK293T ELG1-luciferase reporter, luminescence, 16 h; DNA damage induced by 5-fluorouridine. Potency, µM (top dose mostly 46.1 µM), inactives show at the highest dose activity change, negative = inhibition, hits mostly inhibitors. 330,000 tested, 2.3% active. AID 504467, 2011; further: potency means the concentration at half of the fitted maximal effect; on the % scale 0 is the no-effect control and ±100 the full control effect; nearly all actives have a fitted effect of over 55% in size
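Reporter activity after DNA damage by 5-fluorouridine is monitored. Compound-treated cells incubate 16 hr at 37 °C, then ONE-Glo is added for 30 min before luminescence reading.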
TRPV1 PAM – HTS Assay for Compounds that Act as Potentiators of the Vanilloid Receptor 1. 320,000 tested, 0.02% active. potentiation, % at 8.33 µM. TRPV1-expressing cells, Fluo-8 calcium influx, capsaicin EC20 potentiation. Transient receptor potential cation channel subfamily V member 1 (Homo sapiens), Q8NER1. AID 540277, 2011; in the data active means potentiation above about 80%; inconclusive means between about 30% and that limit; further: 0% is about no effect
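Cells expressing TRPV1 were dye-loaded with Fluo-8 and read kinetically: 10 s baseline, 3 min after compound (agonist portion), then 2 min after EC20 capsaicin (allosteric enhancer portion). Calcium-bound dye fluorescence at 480/520 nm.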
Numbers without * were called inactive. A selection: hits, their analogues and other compounds. The true share with any hit is near 2.3%. Unless noted, the call rests on the fitted dose curve; in most records, active means well fitted curve in the direction sought with a large enough effect; inconclusive means small, poorly fitted or top-dose-only effect, or another doubt; inactive means no such curve, though single readings can be large; an effect the other way counts as inactive or inconclusive.

How did O=S(=O)(c1cccs1)N1CCN(CC(O)COC2CCCc3ccccc32)CC1 (stereo not drawn) do in these assays?
Giardia killer: 5; TRPV1 agonist: -1; FUS yeast rescue: inactive; ELG1 repair inh: -1%; TRPV1 PAM: 3

Results for COc1ccc(S(=O)(=O)NC(=O)C2(C)CCN2C(=O)Cc2ccccc2Cl)cc1 (stereo not drawn) ?
FUS yeast rescue: inactive

How did COc1cccc(N2CCN(C(=O)CCCCCn3c(=S)[nH]c4cc5c(cc4c3=O)OCO5)CC2)c1 do in these assays?
Giardia killer: 5; TRPV1 agonist: 1; FUS yeast rescue: inactive; ELG1 repair inh: 4%; TRPV1 PAM: 4

Results for Cc1cccc(N2CCN(C(=O)COc3cccc4c3OC(C)(C)C4)CC2)c1C ?
Giardia killer: -3; TRPV1 agonist: -1; FUS yeast rescue: inconclusive; ELG1 repair inh: 26µM*; TRPV1 PAM: 9

Results for CCc1nc(N2CCN(C(=O)CCCl)CC2)c2c3c(sc2n1)CCCC3 ?
FUS yeast rescue: inactive

What do the screens show for `Cc1ccc(NC(=O)CSc2nn(-c3ccc(Cl)cc3)c(=S)s2)cc1S(=O)(=O)N(C)C`?
Giardia killer: -5; TRPV1 agonist: -1; ELG1 repair inh: 15µM*; TRPV1 PAM: 23

What do the screens show for `Cc1c(Cl)cccc1NC(=O)CCS(=O)(=O)c1ccc(Br)s1`?
FUS yeast rescue: inactive

What do the screens show for `CN1/C(=C\C(=O)c2cccnc2)C(C)(C)c2ccccc21`?
Giardia killer: 2; TRPV1 agonist: 15; FUS yeast rescue: inactive; ELG1 repair inh: 0%; TRPV1 PAM: -17

How did COc1ccc2oc(=O)c(C(=O)NCC3CCCO3)cc2c1 (stereo not drawn) do in these assays?
Giardia killer: -21; TRPV1 agonist: -1; FUS yeast rescue: inactive; ELG1 repair inh: inconclusive; TRPV1 PAM: inconclusive

Results for COc1ccccc1CNS(=O)(=O)c1ccc(F)c(C(=O)Nc2cc(Cl)ccc2OC)c1 ?
FUS yeast rescue: inactive

What do the screens show for `CCOc1ccc(CNC(=O)c2ccc3nc(Cc4ccc(OC)cc4)oc3c2)cc1OC`?
FUS yeast rescue: inactive

What do the screens show for `Cc1ccccc1OCC(=O)N/N=C/c1ccc([N+](=O)[O-])o1`?
Giardia killer: -93*; TRPV1 agonist: 8; FUS yeast rescue: inactive; ELG1 repair inh: inconclusive; TRPV1 PAM: -6

What do the screens show for `COc1cc(-c2nc(-c3ccc4c(c3)-c3ccccc3S4(=O)=O)c(-c3ccccc3)[nH]2)cc(OC)c1O`?
Giardia killer: -11; TRPV1 agonist: -1; FUS yeast rescue: inconclusive; ELG1 repair inh: 4.6µM*; TRPV1 PAM: -11

How did COc1ccc(NC(=O)N(C)C[C@H]2Oc3c(NC(=O)Nc4ccc(C(F)(F)F)cc4)cccc3C(=O)N([C@H](C)CO)C[C@@H]2C)cc1 do in these assays?
Giardia killer: -3; FUS yeast rescue: 25µM*; ELG1 repair inh: inconclusive

Results for CCOC(=O)c1cc2c(=O)n3ccccc3nc2n(CCCOC)c1=NC(=O)c1c(-c2ccccc2Cl)noc1C ?
FUS yeast rescue: inactive

How did O=C(Nc1ccccc1)c1cccc(S(=O)(=O)NCc2ccco2)c1 do in these assays?
Giardia killer: 10; TRPV1 agonist: 9; FUS yeast rescue: inactive; ELG1 repair inh: -15%; TRPV1 PAM: -10

How did COc1ccccc1C(=O)Nc1ccnn1C1CCN(Cc2cc(C)c(C)cc2C)CC1 do in these assays?
Giardia killer: 5; TRPV1 agonist: 1; ELG1 repair inh: 23µM*; TRPV1 PAM: 6

What do the screens show for `CN1CCc2c(sc(NC(=O)c3ccc([N+](=O)[O-])o3)c2C(N)=O)C1`?
Giardia killer: inconclusive; TRPV1 agonist: -3; FUS yeast rescue: inactive; ELG1 repair inh: inconclusive; TRPV1 PAM: 2

What do the screens show for `O=S(=O)(NCC(c1ccco1)N1CCN(c2ccccc2F)CC1)c1ccc2c(c1)OCCO2` (stereo not drawn)?
Giardia killer: -11; TRPV1 agonist: -3; FUS yeast rescue: inactive; ELG1 repair inh: 16µM*; TRPV1 PAM: -3

What do the screens show for `CCOC(=O)c1c(NC(=O)C(=O)N/N=C/c2ccc(O)c(OC)c2)sc2c1CCCCC2`?
Giardia killer: 1; TRPV1 agonist: 30; FUS yeast rescue: inactive; ELG1 repair inh: 15µM*; TRPV1 PAM: -2

What do the screens show for `O=C(C1=C[C@@H](c2coc3ccccc3c2=O)C[C@@H](OCc2ccc(CO)cc2)O1)N1CCN(Cc2ccc3c(c2)OCO3)CC1`?
Giardia killer: -5; TRPV1 agonist: 25; FUS yeast rescue: inactive; ELG1 repair inh: inconclusive; TRPV1 PAM: -7

What do the screens show for `O=c1c2ccccc2nc(/C=C/c2ccccc2)n1CCCO`?
Giardia killer: -3; TRPV1 agonist: inconclusive; FUS yeast rescue: inactive; ELG1 repair inh: -28%; TRPV1 PAM: -20

How did c1ccc(Nc2nc(N3CCNCC3)nc(N3CCOCC3)n2)cc1 do in these assays?
Giardia killer: -5; TRPV1 agonist: 2; FUS yeast rescue: inactive; ELG1 repair inh: -9%; TRPV1 PAM: -8

How did COc1ccc(NC(=O)/C=C\C(=O)N(c2ccc(C(C)C)cc2)C(C(=O)NCc2ccco2)c2ccc(C)cc2)cc1 (stereo not drawn) do in these assays?
FUS yeast rescue: 4.5µM*

How did COc1ccccc1NC(=O)Nc1nc(CC(=O)NCc2c(F)cccc2F)cs1 do in these assays?
Giardia killer: -14; TRPV1 agonist: 0; FUS yeast rescue: inactive; ELG1 repair inh: inconclusive; TRPV1 PAM: 9

How did CC(=O)c1cccc(NC(=O)Nc2ccc(C(=O)N3CCCC3)cc2)c1 do in these assays?
Giardia killer: -10; TRPV1 agonist: -1; FUS yeast rescue: inactive; ELG1 repair inh: 6.5µM*; TRPV1 PAM: 26

How did CCN1CCc2nc3ccccc3c(C(=O)Nc3ccc(NC(C)=O)cc3)c2C1 do in these assays?
Giardia killer: 9; TRPV1 agonist: 2; FUS yeast rescue: inactive; ELG1 repair inh: -2%; TRPV1 PAM: 0

How did O=C(C1CCN(S(=O)(=O)c2cccnc2)CC1)N1CCN(c2ccc(Cl)cc2)CC1 do in these assays?
Giardia killer: 9; TRPV1 agonist: 13; FUS yeast rescue: inactive; ELG1 repair inh: 2.9µM*; TRPV1 PAM: -9

What do the screens show for `CCCN1C=CC(=C2C(=O)c3ccccc3C2=O)C=C1`?
Giardia killer: -97*; TRPV1 agonist: 2; FUS yeast rescue: inactive; ELG1 repair inh: inconclusive; TRPV1 PAM: 13

Results for COc1ccc(CNC(=O)c2ccc(-c3nc(CS(=O)c4ccc(C)cc4)c(C)o3)cc2)cc1 (stereo not drawn) ?
FUS yeast rescue: 25µM*

How did CN1CCN(c2ccc(S(=O)(=O)N3CCOCC3)cc2NC(=O)CC(C)(C)C)CC1 do in these assays?
Giardia killer: 9; TRPV1 agonist: 2; FUS yeast rescue: inactive; ELG1 repair inh: 21%; TRPV1 PAM: 14

Results for COc1ccc(CCn2c(-c3ccco3)nc3ccccc3c2=O)cc1OC ?
Giardia killer: -5; TRPV1 agonist: -2; FUS yeast rescue: inactive; ELG1 repair inh: 10µM*; TRPV1 PAM: -21

What do the screens show for `Oc1ccc2ccccc2c1/C=N/Nc1ccccc1`?
Giardia killer: -9; TRPV1 agonist: 0; ELG1 repair inh: inconclusive; TRPV1 PAM: 18
